Test results taken from PubChem BioAssay AID1159580 (chemical genetic matrix, 2015).
“And” between values parts separate entries of the source, which are not always exact repeats. Equal values may be shown once. The campaign covered roughly 5,500 compounds. About 2,000 (36%) were called active. Roughly 18% stayed inconclusive and do not appear here. Rule as the data show it: active = normalized growth mostly below about 0.91 (no sharp cut-off); inconclusive = no clear call, values can overlap the other calls; inactive = mostly above about 0.92. The list shows a part of the results.

Assay: chemical genetic growth profiling, strain panel (AID 1159580);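 also: tested at 20 µM; growth read once vehicle control cultures reached saturation at 30 °C; 1 = growth at the plate median or of vehicle wells; lower values mean less growth of the strain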
Details: growth OD
[1] = S. cerevisiae deletion strains, locus YAL013W, strain DEP1, stronger effect = lower value
[2] = S. cerevisiae deletion strains, locus YBR229C, strain ROT2, stronger effect = lower value
[3] = S. cerevisiae deletion strains, locus YDL101C, strain DUN1, stronger effect = lower value
[4] = S. cerevisiae deletion strains, locus YDL134C, strain PPH21, stronger effect = lower value
[5] = S. cerevisiae deletion strains, locus YDR150W, strain NUM1, stronger effect = lower value
[6] = S. cerevisiae deletion strains, locus YEL061C, strain CIN8, stronger effect = lower value
[7] = S. cerevisiae deletion strains, locus YGR078C, strain PAC10, stronger effect = lower value
[8] = S. cerevisiae deletion strains, locus YHR030C, strain SLT2, stronger effect = lower value
[9] = S. cerevisiae deletion strains, locus YHR087W, strain rtc3, stronger effect = lower value
[10] = S. cerevisiae deletion strains, locus YJR043C, strain POL32, stronger effect = lower value
[11] = S. cerevisiae deletion strains, locus YJR075W, strain HOC1, stronger effect = lower value
[12] = S. cerevisiae deletion strains, locus YLR039C, strain RIC1, stronger effect = lower value
[13] = S. cerevisiae deletion strains, locus YLR058C, strain SHM2 (second series), stronger effect = lower value
[14] = S. cerevisiae deletion strains, locus YLR085C, strain ARP6, stronger effect = lower value
[15] = S. cerevisiae deletion strains, locus YLR262C, strain YPT6, stronger effect = lower value
[16] = S. cerevisiae deletion strains, locus YML094W, strain GIM5, stronger effect = lower value
[17] = S. cerevisiae deletion strains, locus YMR219W, strain ESC1, stronger effect = lower value
[18] = S. cerevisiae deletion strains, locus YMR263W, strain SAP30, stronger effect = lower value
[19] = S. cerevisiae deletion strains, locus YNL153C, strain GIM3, stronger effect = lower value
[20] = S. cerevisiae deletion strains, locus YNL298W, strain CLA4 (second series), stronger effect = lower value
[21] = S. cerevisiae deletion strains, locus YNL322C, strain KRE1, stronger effect = lower value
[22] = S. cerevisiae deletion strains, locus YNR030W, strain Alg12, stronger effect = lower value
[23] = S. cerevisiae deletion strains, locus YPL055C, strain LGE1, stronger effect = lower value
[24] = S. cerevisiae deletion strains, locus YPL241C, strain CIN2, stronger effect = lower value
[25] = S. cerevisiae deletion strains, locus YPR135W, strain CTF4, stronger effect = lower value

Measured: normalized growth

CCCCNC(=O)NCCSCc1ccco1
inactive: [1] 1.01 | [2] 0.986 | [3] 0.982 | [4] 0.993 | [5] 1 | [6] 0.98 | [7] 0.994 | [8] 1.02 | [9] 0.99 | [10] 1.01 | [11] 1.01 | [12] 1 | [13] 0.991 | [14] 0.943 | [15] 1.02 | [16] 0.988 | [17] 0.989 | [18] 0.996 | S. cerevisiae deletion strains, locus YNL128W, strain TEP1, stronger effect = lower value 0.987 | [19] 1.01 | [20] 0.984 | [21] 0.99 | [22] 0.998 | [23] 1 | [24] 0.988 | [25] 1.05 | S. cerevisiae strains, strain wild type, stronger effect = lower value 0.98

O=C(NCCSCc1ccco1)Nc1cc(Cl)cc(Cl)c1
inactive: S. cerevisiae deletion strains, locus YAR019C, strain CDC15, stronger effect = lower value 0.958 | S. cerevisiae deletion strains, locus YBL105C, strain PKC1, stronger effect = lower value 0.96 | S. cerevisiae deletion strains, locus YBR135W, strain CKS1, stronger effect = lower value 0.954 | S. cerevisiae deletion strains, locus YBR136W, strain MEC1, stronger effect = lower value 0.963 | S. cerevisiae deletion strains, locus YBR160W, strain CDC28, stronger effect = lower value 0.957 | [2] 0.976 | S. cerevisiae deletion strains, locus YDL017W, strain CDC7, stronger effect = lower value 0.956 | S. cerevisiae deletion strains, locus YDL028C, strain MPS1, stronger effect = lower value 0.966 | [3] 0.97 and 0.977 | S. cerevisiae deletion strains, locus YDL108W, strain KIN28, stronger effect = lower value 0.958 | S. cerevisiae deletion strains, locus YDL132W, strain cdc53, stronger effect = lower value 0.949 | S. cerevisiae deletion strains, locus YDL214C, strain PRR2, stronger effect = lower value 0.894 | S. cerevisiae deletion strains, locus YDR052C, strain DBF4, stronger effect = lower value 0.972 | S. cerevisiae deletion strains, locus YDR054C, strain cdc34, stronger effect = lower value 0.942 | [5] 0.908 | S. cerevisiae deletion strains, locus YDR226W, strain ADK1, stronger effect = lower value 0.965 | S. cerevisiae deletion strains, locus YDR477W, strain SNF1, stronger effect = lower value 0.885 | [6] 0.984 | S. cerevisiae deletion strains, locus YER123W, strain YCK3, stronger effect = lower value 0.842 | S. cerevisiae deletion strains, locus YER133W, strain GLC7, stronger effect = lower value 0.895 | S. cerevisiae deletion strains, locus YFL009W, strain cdc4, stronger effect = lower value 0.956 | S. cerevisiae deletion strains, locus YFL029C, strain CAK1, stronger effect = lower value 0.951 | S. cerevisiae deletion strains, locus YFR003C, strain YPI1, stronger effect = lower value 0.962 | S. cerevisiae deletion strains, locus YFR019W, strain FAB1, stronger effect = lower value 0.897 | S. cerevisiae deletion strains, locus YFR028C, strain CDC14, stronger effect = lower value 0.956 | S. cerevisiae deletion strains, locus YGR040W, strain KSS1, stronger effect = lower value 0.893 | S. cerevisiae deletion strains, locus YGR052W, strain FMP48, stronger effect = lower value 0.967 | [7] 0.957 | S. cerevisiae deletion strains, locus YGR092W, strain DBF2, stronger effect = lower value 0.914 | S. cerevisiae deletion strains, locus YHR079C, strain IRE1, stronger effect = lower value 0.853 | S. cerevisiae deletion strains, locus YHR082C, strain KSP1, stronger effect = lower value 0.866 | [9] 0.966 | S. cerevisiae deletion strains, locus YHR205W, strain SCH9, stronger effect = lower value 0.86 | S. cerevisiae deletion strains, locus YIL147C, strain SLN1, stronger effect = lower value 0.955 | S. cerevisiae deletion strains, locus YJL095W, strain BCK1, stronger effect = lower value 0.815 | S. cerevisiae deletion strains, locus YJL128C, strain PBS2, stronger effect = lower value 0.928 | S. cerevisiae deletion strains, locus YJL157C, strain FAR1, stronger effect = lower value 0.893 | S. cerevisiae deletion strains, locus YJR016C, strain ILV3, stronger effect = lower value 0.96 | [10] 0.932 | S. cerevisiae deletion strains, locus YJR066W, strain TOR1 (second series), stronger effect = lower value 0.946 | S. cerevisiae deletion strains, locus YJR066W, strain TOR1, stronger effect = lower value 0.824 | [11] 0.958 | S. cerevisiae deletion strains, locus YKL048C, strain ELM1, stronger effect = lower value 0.934 | S. cerevisiae deletion strains, locus YKL067W, strain YNK1, stronger effect = lower value 0.898 | S. cerevisiae deletion strains, locus YKL101W, strain HSL1, stronger effect = lower value 0.911 | S. cerevisiae deletion strains, locus YKL193C, strain SDS22, stronger effect = lower value 0.942 | S. cerevisiae deletion strains, locus YKL203C, strain TOR2, stronger effect = lower value 0.916 | [13] 0.953 | [14] 0.865 | S. cerevisiae deletion strains, locus YLR133W, strain CKI1, stronger effect = lower value 0.893 | S. cerevisiae deletion strains, locus YLR403W, strain SFP1, stronger effect = lower value 0.868 | S. cerevisiae deletion strains, locus YML070W, strain DAK1, stronger effect = lower value 0.879 | [16] 0.918 | S. cerevisiae deletion strains, locus YMR001C, strain CDC5, stronger effect = lower value 0.954 | S. cerevisiae deletion strains, locus YMR205C, strain PFK2 (second series), stronger effect = lower value 0.914 | [17] 0.976 | [18] 0.917 | S. cerevisiae deletion strains, locus YMR277W, strain FCP1, stronger effect = lower value 0.952 | S. cerevisiae deletion strains, locus YNL006W, strain LST8, stronger effect = lower value 0.951 | S. cerevisiae deletion strains, locus YNL020C, strain ARK1, stronger effect = lower value 0.879 | [19] 0.97 | S. cerevisiae deletion strains, locus YNL161W, strain CBK1, stronger effect = lower value 0.96 | S. cerevisiae deletion strains, locus YNL183C, strain NPR1, stronger effect = lower value 0.845 | S. cerevisiae deletion strains, locus YNL207W, strain RIO2, stronger effect = lower value 0.943 | S. cerevisiae deletion strains, locus YNL222W, strain SSU72, stronger effect = lower value 0.953 | [20] 0.879 | S. cerevisiae deletion strains, locus YNL307C, strain MCK1 (second series), stronger effect = lower value 0.888 | [21] 0.96 | [22] 0.897 | S. cerevisiae deletion strains, locus YOL078W, strain AVO1, stronger effect = lower value 0.948 | S. cerevisiae deletion strains, locus YOL136C, strain PFK27, stronger effect = lower value 0.853 | S. cerevisiae deletion strains, locus YOR061W, strain CKA2, stronger effect = lower value 0.9 | S. cerevisiae deletion strains, locus YOR119C, strain RIO1, stronger effect = lower value 0.954 | S. cerevisiae deletion strains, locus YOR231W, strain MKK1, stronger effect = lower value 0.863 | S. cerevisiae deletion strains, locus YOR329C, strain SCD5, stronger effect = lower value 0.956 | S. cerevisiae deletion strains, locus YPL031C, strain PHO85, stronger effect = lower value 0.872 | [23] 0.858 | S. cerevisiae deletion strains, locus YPL153C, strain RAD53, stronger effect = lower value 0.894 | S. cerevisiae deletion strains, locus YPL204W, strain HRR25, stronger effect = lower value 0.867 | S. cerevisiae deletion strains, locus YPL209C, strain IPL1, stronger effect = lower value 0.958 | [24] 0.937 | S. cerevisiae deletion strains, locus YPR025C, strain CCL1, stronger effect = lower value 0.952 | S. cerevisiae deletion strains, locus YPR106W, strain ISR1, stronger effect = lower value 0.959 | S. cerevisiae deletion strains, locus YPR111W, strain DBF20, stronger effect = lower value 0.957 | [25] 0.841 | S. cerevisiae deletion strains, strain NNK1, stronger effect = lower value 0.952 | S. cerevisiae deletion strains, strain TSCII, stronger effect = lower value 0.954
0.822 (inactive) and 0.683 (active): [8]
active: [1] 0.915 | [4] 0.724 | [12] 0.769 | S. cerevisiae deletion strains, locus YLR113W, strain HOG1, stronger effect = lower value 0.842 | [15] 0.759 | S. cerevisiae deletion strains, locus YPL256C, strain CLN2, stronger effect = lower value 0.818
